DT40 TDP1 no CPT – qHTS for Inhibitors of human tyrosyl-DNA phosphodiesterase 1 (TDP1): qHTS in cells in absence of CPT | DT40 Tdp1-/- hTDP1 cells, no CPT, ATP luminescence, 48 h | AID 686978, 2013 | hit rate 15% among 420,000 | Potency, µM (doses to about 46.2 µM), actives largely listed as inhibitors; further: nearly all actives have a fitted effect of over 55% in size
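A cellular qHTS used chicken DT40 cells lacking endogenous Tdp1 but carrying stably transfected human TDP1. Compounds were applied without camptothecin, and cell growth kinetics were judged by ATP-dependent luminescence after ≥48 hr.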
IL1B secr inh – inhibitors of inflammasome signaling (IL-1 beta secretion); THP-1 LPS/ATP IL-1B secretion, AlphaLISA, 16 h; active compounds read low; activity change, % at 57.5 µM; hit rate 4.7% among 360,000; in the data active means activity change below about -50%; inconclusive means mostly about -30% to -49%
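Secreted IL-1B measured by AlphaLISA bead assay after 16 h compound exposure of THP-1 cells; compounds (final up to 57.5 uM) added 1 h before LPS (250 ng/mL) and ATP (1.25 mM) stimulation; lower signal means less secretion.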
LDHA inh – inhibitors of human lactate dehydrogenase A. purified LDHA, NADH/diaphorase-resazurin fluorescence; active compounds read low. activity change, % (values are at about 110 or 230 µM). hit rate 0.15% among 480,000. P00338. AID 1347041; in the data active means activity change below about -30%; inconclusive means mostly about -25% to -30%
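Human LDH5 (2 nM) was incubated with 0.06 mM NADH and 0.2 mM pyruvate for 5 min at room temperature in Tris pH 7.4. Remaining NADH was coupled through diaphorase/resazurin, and resorufin fluorescence was read at 0 and 20 min.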
RORg inh – blocks mouse ROR gamma transcriptional activity; Drosophila S2 Gal4-RORgamma UAS-luciferase reporter, 20 h; hit rate 5.4% among 310,000; AID 2551; Potency, µM (titrated, usually from 53.6 µM), usual class: inhibitors; P51450; further: nearly all actives have a fitted effect of over 60% in size
Target sequence (P51450 whole entry, looked up, the tested form may be a part): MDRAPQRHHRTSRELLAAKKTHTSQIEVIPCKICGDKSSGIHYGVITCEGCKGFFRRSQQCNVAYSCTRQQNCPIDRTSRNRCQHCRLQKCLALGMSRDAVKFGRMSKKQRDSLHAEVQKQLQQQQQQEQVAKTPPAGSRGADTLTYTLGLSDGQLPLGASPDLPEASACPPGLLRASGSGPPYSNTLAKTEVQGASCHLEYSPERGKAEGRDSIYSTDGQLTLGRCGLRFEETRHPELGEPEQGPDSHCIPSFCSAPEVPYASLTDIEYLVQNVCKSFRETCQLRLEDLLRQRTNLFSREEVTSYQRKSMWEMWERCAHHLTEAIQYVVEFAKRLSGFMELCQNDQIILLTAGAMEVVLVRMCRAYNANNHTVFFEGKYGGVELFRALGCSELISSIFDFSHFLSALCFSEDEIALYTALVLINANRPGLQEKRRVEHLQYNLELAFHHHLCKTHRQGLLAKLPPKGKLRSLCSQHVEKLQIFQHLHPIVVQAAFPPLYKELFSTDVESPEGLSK
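Luciferase reporter read in Schneider cells carrying Gal4-RORγ (mouse) and UAS-Photinus luciferase; cells given compound 1 h before 700 uM copper sulfate induction, then incubated 20 h at ambient temperature.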
TDP1 cell CPT – growth inhibition of DT40 Tdp1-/-;hTDP1 cells with camptothecin (screen for TDP1 inhibitors); chicken DT40 Tdp1-/-;hTDP1 cells + 20 nM CPT, ATP luminescence, 48 h; Potency, µM (titrated, usually from 46.2 µM), hits mostly inhibitors; hit rate 12% among 420,000; further: nearly all actives have a fitted effect of over 55% in size
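Chicken DT40 Tdp1-/- cells complemented with human TDP1, 400 cells/well, exposed to compounds plus 20 nM camptothecin for at least 48 h at 37 C; viability read as ATP content by CellTiter-Glo luminescence.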
Gal4-VP16 FLuc – inhibits Gal4-VP16 luciferase reporter, ROR gamma counter-screen; Drosophila S2 Gal4-VP16 UAS-luciferase, luminescence, 20 h; Potency, µM (series often up to 53.6 µM), hits mostly inhibitors; hit rate 3.5% among 310,000; AID 2546;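 further: Gal4-VP16 expression switched on by copper sulfate through the metallothionein promoter; nearly all actives have a fitted effect of over 50% in size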
A number is an active result; n = inactive; u = inconclusive; x = not tested or not shown; ! = not active in a repeat; [ ] = remark or other dose. An excerpt weighted towards active compounds, which were near 18% of everything screened. Unless noted, the call rests on the fitted dose curve; in most records, active means well fitted curve in the direction sought with a large enough effect; inconclusive means small, poorly fitted or top-dose-only effect, or another doubt; inactive means no such curve, though single readings can be large; an effect the other way counts as inactive or inconclusive.

SMILES	DT40 TDP1 no CPT	IL1B secr inh	LDHA inh	RORg inh	TDP1 cell CPT	Gal4-VP16 FLuc
O=[N+]([O-])c1ccc(-c2nc(C(Cl)Cl)c3ccccc3n2)cc1	0.16µM	n	n	n	0.15µM	n
CCN(C(=O)c1cccc(S(=O)(=O)N(C)C)c1)C12CC3CC(CC(C3)C1)C2	12µM	n	n	n	13µM	n
Cc1cc(Cl)c(S(=O)(=O)Nc2ccon2)cc1OCC(=O)NC1CCCCC1	n	n	n	n	n	n
COC(=O)c1ccc(OC)c(Cn2c(=O)n(-c3cccc(Cl)c3)c(=O)c3c4c(sc32)CN(C(C)=O)CC4)c1	n	x	n	x	n	x
O=C(CCCN1CCOCC1)c1ccc2c(c1)OCCO2	n	n	n	u	n	u
O=C(O)c1cccc(-c2ccc(/C=N/Nc3nn[nH]n3)o2)c1	n	n	n	n	n	n
CCOC(=O)c1ccoc1CN(CC)CC	x	x	n	x	x	x
CCOc1cc(/C=N/O)ccc1OCC(N)=O	x	x	n	x	x	x
COC(=O)[C@]12CCCCC=C1N(Cc1ccco1)C(=O)[C@H](CC(=O)NCc1cccs1)C2	23.1µM	n	n	x	u	x
CCC1CSC(Nc2ccc(C(=O)/C=C/c3ccc(OC)c(OC)c3)cc2)=N1 (stereo unspecified)	13µM	-93	n	u	u	u
COC(=O)C1=CNC=C(C(=O)OC)C1c1cccc(Cl)c1	x	x	n	x	x	x
CN1C(=O)Cc2cc(S(=O)(=O)CCC(=O)N3CCN(c4ccc(Cl)cc4)CC3)ccc21	15µM	x	n	x	21µM	x
Cc1cc(C)cc(Nc2nc(-c3ccc(S(=O)(=O)N4CCCC4)cc3)cs2)c1	7.3µM	u	n	n[10 µM]	8.2µM	n
CCC(NC(=O)Nc1ccc(Br)cc1)c1ccc(C(C)C)cc1 (stereo unspecified)	x	x	n	x	x	x
COc1ccc2[nH]c(=O)c(CNc3ccccc3OC)cc2c1	13µM	n	n	n	6.5µM	n
COc1cc(OC)cc(C(=O)N2CCC(C(=O)O)CC2)c1	x	x	n	x	x	x
Cc1ccc(Cl)cc1NC(=O)c1ccccc1-c1ccccc1	x	x	n	x	x	x
Cc1cccc[n+]1CC(=O)/C=C1\N(C)c2ccccc2C1(C)C	3.3µM	n	n	u	3.3µM	6.3µM
CCN1CCc2nc3ccccc3c(C(=O)Nc3ccc(C#N)cc3)c2C1	u	n	n	n	u	n
CCn1nc(-c2ccc(C)c(S(=O)(=O)NCc3ccccc3)c2)c2c(c1=O)CCCC2	x	x	n	x	x	x
Cc1cc(C(=O)NC2CCCc3c2cnn3-c2ccc(C)c(C)c2)no1 (stereo unspecified)	u	n	n	u	15µM	n
Cc1nc(-c2ccc(S(=O)(=O)Nc3ccccc3Cl)cc2)co1	x	x	n	x	x	x
COc1cc(OC)c(N(C)C(=O)c2c(C)oc3ncnc(N4CCCCC4)c23)cc1Cl	16µM	x	n	x	u	x
CN1CCN(C(=O)CCn2c(-c3ccccc3)cc3ccccc32)CC1	x	x	n	x	x	x
Cc1ccccc1NC(=S)N(CCN1CCCCC1)Cc1ccco1	u	n	n	n	n	n
SMILES	DT40 TDP1 no CPT	IL1B secr inh	LDHA inh	RORg inh	TDP1 cell CPT	Gal4-VP16 FLuc
COC(=O)CN(CC(=O)OC)NC(=O)CCC(=O)O	x	x	n	x	x	x
CCN(CC)c1ccc(/C=C2/SC(=O)N(C(C)C)C2=O)o1	2.3µM	-94	n	5µM	n	2.8µM
O=[N+]([O-])c1cccc(/C=N/Nc2nc(N3CCCCC3)nc(N3CCCCC3)n2)c1	u	n	n	n	u	n
CCOc1cc(/C=N/NC(=S)Nc2ccccc2C(F)(F)F)ccc1OCC(=O)N1CCOCC1	8.2µM	n	n	1.4µM	5.8µM	1.4µM
CCN(N=O)c1ccc(C=C2C=Cc3ccccc32)cc1	n	-66	n	x	n	x
CNc1c(NS(=O)(=O)c2ccc(N3CCCC3=O)cc2)c(=O)oc2ccccc12	x	x	n	x	x	x
O=[N+]([O-])c1c(NCc2ccccc2)cc(N2CCc3ccccc3C2)c2nonc12	21µM	n	n	n	u	n
CCOC(=O)[C@]12CCCC=C1N(Cc1ccco1)C(=O)[C@H](CC(=O)NCc1cccs1)C2	25.9µM	n	n	x	u	x
